PubChem BioAssay (NCI)
About 83,000 compounds went through this panel and 20% of them were active in at least one assay; those are over-represented in the sample as a whole.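 Compound tested at a single concentration for 48 hours in 96-well plates; a percent growth value below 10 was scored as active.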 A number with no mark means an inactive call. The source made the active and inactive calls.

System: MDA-MB-468 breast
Test: NCI-60 one-dose screen, 48 h (100 = growth as untreated, 0 = no growth, -100 = all killed)
Conditions: 10 µM unless noted

Point of comparison: `CC(=O)[C@H]1CC[C@H]2[C@@H]3CC[C@H]4C[C@H](N)CC[C@]4(C)[C@H]3CC[C@]12C`, growth 64.1%. Against it:
- COc1cc(/C=C\c2cc(OC)c(OC)c(OC)c2)cc(NS(=O)(=O)c2cccc(Cl)c2)c1OC — lower, 47%
- CC(Cc1ccc2c(c1)OCO2)NN (stereo not given) — higher, 105%
- O=S(=O)(O)c1ccc(-c2ccc([As](=O)(O)O)cc2)cc1 — higher, 105%
- CNC(=O)CCl — higher, 100%
- CCOC(=O)/C(C#N)=C/c1ccc(N(CCCl)CCCl)cc1 — higher, 64.2%
- CCOC(=O)[C@@H](C)C[C@H](Cc1ccccc1)NC(=O)c1csc([C@@H](C[C@H](C(C)C)N(C)C(=O)[C@@H](NC(=O)[C@H]2CCCCN2C)C(C)(C)C)OC(C)=O)n1 — lower, 10.7%
- CCOP(=O)(OCC)Oc1ccc(Sc2ccc(OP(=O)(OCC)OCC)cc2)cc1 — higher, 107%

For `CC[C@H](C)[C@H](NC(=O)c1ccccn1)C(=O)N(C)[C@H](C[C@@H](OC(C)=O)c1nc(C(=O)N[C@@H](Cc2ccccc2)C[C@H](C)C(=O)OC)cs1)C(C)C`, the growth was -7.06% (active).
With `COC(C(=O)[C@@H](O)[C@@H](C)O)[C@@H]1Cc2cc3cc(O[C@H]4C[C@@H](O[C@H]5C[C@@H](O)[C@H](O)C(C)O5)[C@H](O)C(C)O4)c(C)c(O)c3c(O)c2C(=O)[C@H]1O[C@H]1C[C@@H](O[C@H]2C[C@@H](O[C@H]3C[C@@H](O)[C@@H](O)C(C)O3)[C@@H](O)C(C)O2)[C@H](O)C(C)O1` (stereo not given in full) the growth was -41.2% (active).
